From PubChem
The list is not random: actives were taken first. Their share in the collection is about 19%.
HT1080-NT tox – kills 2HG-producing HT-1080-NT fibrosarcoma cells. HT-1080-NT fibrosarcoma viability, CellTiter-Glo ATP luminescence, 48 h. Potency, µM (highest dose often 46.1 µM), for the others: at the top dose activity, negative = less viability, actives largely listed as cytotoxic. actives 1.6% (n = 360,000);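 further: NT is the 2HG producing partner of a matched IDH1 knockdown line; 0% = DMSO-treated cells and -100% = media-only wells without cells; nearly all actives have a fitted effect of over 55% in size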
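750 cells/well, RPMI + 5% FBS; 2 h settle, compound pin-transfer, 48 h at 37 degrees C. CellTiter-Glo 10 min RT, luminescence. Normalized to DMSO and media-only wells.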
TDP1 cell CPT – growth inhibition of DT40 Tdp1-/-;hTDP1 cells with camptothecin (screen for TDP1 inhibitors); Potency, µM (titrated, usually from 46.2 µM), without a hit: at the highest dose activity change, negative = growth inhibition, most hits filed as inhibitors; AID 686979; chicken DT40 Tdp1-/-;hTDP1 cells + 20 nM CPT, ATP luminescence, 48 h; actives 12% (n = 420,000); further: nearly all actives have a fitted effect of over 55% in size
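Chicken DT40 Tdp1-/- cells stably complemented with human TDP1 were seeded at 400 cells/well in medium containing 20 nM camptothecin, exposed to pin-transferred compounds, and grown at 37 °C for at least 48 hr. Viability was read as ATP luminescence.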
HT1080 IDH1KD tx – kills HT-1080 cells with IDH1 knockdown | HT-1080 IDH1 knockdown viability, ATP luminescence, 48 h | Potency, µM (top dose mostly 46.1 µM), inactives show top-dose activity, negative = toxicity, hits mostly cytotoxic | actives 2% (n = 360,000) | AID 686971;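 further: 0% = DMSO wells and -100% = cell-free medium wells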
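CellTiter-Glo luminescence after 48 h compound exposure at 37 degrees C of IDH1-knockdown HT-1080 cells in 5% FBS RPMI. %Activity scaled between DMSO wells and cell-free media wells, with curves fitted and assigned curve classes.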
KB-3-1 tox – KB-3-1 parental cell cytotoxicity. Potency, µM (top dose mostly 46.1 µM), hits mostly cytotoxic. AID 1347075. KB-3-1 viability, CellTiter-Glo ATP luminescence, 72 h. actives 1.4% (n = 400,000); further: nearly all actives have a fitted effect of over 60% in size
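Here the drug-naive KB-3-1 line serves as comparator for MDR sub-line selectivity; cells received compound titrations, 72 h at 37 °C, then CellTiter-Glo readout.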
KB-V1 cytotox – kills drug-selected multidrug resistant KB-V1 cells; KB-V1 MDR cells viability, CellTiter-Glo, 72 h; Potency, µM (titrated, usually from 46.1 µM), usual class: cytotoxic; actives 3.4% (n = 400,000); further: nearly all actives have a fitted effect of over 60% in size
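In this primary screen, KB-V1 cells overexpressing P-gp are incubated with library compounds (lowest to highest concentration) for 72 h at 37 degrees C before a luminescent ATP viability read.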
DT40 TDP1 no CPT – qHTS for Inhibitors of human tyrosyl-DNA phosphodiesterase 1 (TDP1): qHTS in cells in absence of CPT; Potency, µM (top dose mostly 46.2 µM), inactives show at the top dose activity change, negative = growth inhibition, usual class: inhibitors; actives 15% (n = 420,000); AID 686978, 2013; DT40 Tdp1-/- hTDP1 cells, no CPT, ATP luminescence, 48 h; further: nearly all actives have a fitted effect of over 55% in size
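Growth kinetics read by CellTiter-Glo luminescence after ≥48 hr at 37 °C. Cells: DT40 Tdp1-/- stably carrying human TDP1, 400 per well, compound exposure in the absence of CPT (DMSO vehicle).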
Starred values were filed as active, the others as inactive; i = inactive; ? = inconclusive; . = no result given. The call rests on the fitted dose curve; in most records, active means well fitted curve in the direction sought with a large enough effect; inconclusive means small, poorly fitted or top-dose-only effect, or another doubt; inactive means no such curve, though single readings can be large; an effect the other way counts as inactive or inconclusive. Unless noted, on the % scale 0 is the no-effect control and ±100 the full control effect; potency means the concentration at half of the fitted maximal effect.

SMILES	HT1080-NT tox	TDP1 cell CPT	HT1080 IDH1KD tx	KB-3-1 tox	KB-V1 cytotox	DT40 TDP1 no CPT
Cc1cccc(C)c1Nc1c(-c2ccsc2)nc2ccccn12	.	7.31µM*	.	i	i	5.8µM*
O=S(=O)(c1ccccc1Cl)N1CCCC1c1nc(-c2cccc(Cl)c2)no1 (stereo not drawn)	-13.4%	?	-14.3%	i	?	-14.2%
C/C(=N\Nc1nc(-c2cc(C)ccc2C)cs1)c1cc2c(ccc3ccccc32)oc1=O	-1.1%	?	-1.7%	?	?	16.4µM*
NS(=O)(=O)c1ccc(CCNC(=O)COC(=O)CC(c2ccccc2)c2ccccc2)cc1	-3.1%	?	-6.4%	i	i	?
CCCc1nc(NCc2ccncc2)c2nnn(Cc3ccccc3F)c2n1	?	?	18.4µM*	i	?	14.6µM*
C[C@@]1(C(=O)O)NCCc2cc(O)c(O)cc21	.	10.6µM*	.	.	.	10.6µM*
C[C@@H]1CN([C@H](C)CO)C(=O)CCCn2cc(nn2)CO[C@H]1CN(C)C(=O)Nc1ccnc(N2CCOCC2)c1	4.6%	0.4%	13.2%	i	i	-10.0%
COc1cc(NC(=O)c2noc3c2CC(C)CC3)c(OC)cc1Cl (stereo not drawn)	.	23.6%	.	.	.	-0.2%
CCCCCC1CC(=O)N(Cc2ccccc2)C(=O)N1 (stereo not drawn)	1.9%	-5.7%	-0.3%	i	i	?
CCN(CC)S(=O)(=O)c1ccc(-c2nnc(SCC(=O)c3ccc(OC)cc3)o2)cc1	-1.9%	-20.0%	-0.5%	i	i	-21.8%
CCOC(=O)c1c(C)n(C)c2ccc(OCC(O)CNC(CC)CO)cc12 (stereo not drawn)	-16.2%	-10.1%	0.0%	i	i	-15.1%
COC(=O)C1C2CC3c4[nH]c5cc(OC)ccc5c4CCN3CC2CC(OC2CCCCO2)C1OC (stereo not drawn)	6.2%	?	1.4%	i	i	?
COc1ccc(C(=O)C2CCCN(Cc3cccn3-c3nccs3)C2)cc1F (stereo not drawn)	?	23.1µM*	?	?	i	20.6µM*
Cc1ccc(C(=O)N2CCCC(Nc3ccc(C(C)C)cc3)C2)cn1 (stereo not drawn)	3.7%	?	-0.9%	i	i	-25.5%
O=c1[nH]c(=S)[nH]c2nc[nH]c12	.	8.0%	.	i	?	-5.6%
CCOc1ccc(N/C(N)=N/c2nc(C)cc(C)n2)cc1	-16.8%	20.6µM*	-1.1%	i	i	25.9µM*
CN(c1ccccc1)S(=O)(=O)c1ccc(NC(=O)c2cc(=O)c3ccccc3o2)cc1	.	13µM*	.	i	i	16.4µM*
CCCCCCCC[n+]1cccc(C(=O)N(CC)CC)c1	4.7%	-25.7%	-5.3%	i	i	?
COc1ccc(-c2c(C)nn3c4c(cnc23)C(=O)CC(c2ccc(C)cc2)C4)cc1 (stereo not drawn)	.	-5.9%	.	i	i	-4.0%
CN1CCOc2cc(S(=O)(=O)NCc3ccc(S(N)(=O)=O)cc3)ccc21	8.3%	3.7%	-1.0%	i	i	-5.5%
CC(C)(C)c1nc2c(C#N)c(-c3ccc(Cl)cc3)ccn2n1	-12.8%	35.5µM*	-16.2%	?	i	20µM*
CCC1CCCCN1C(=O)CSc1n[nH]c(-c2ccccc2)n1 (stereo not drawn)	.	?	.	i	i	?
CCCNC(=O)c1cc(C2CCCCN2S(=O)(=O)c2cccc3cccnc23)on1 (stereo not drawn)	16.2%	?	8.2%	i	i	-20.7%
O=C(NC(=S)N1CCCC(C(F)(F)F)C1)c1ccc(F)cc1 (stereo not drawn)	-0.4%	18.4µM*	-13.1%	i	i	23.1µM*
COc1ccc(C(=O)NCc2nnc(SCC(=O)Nc3ccc(C)cc3)n2-c2ccccc2)cc1	.	?	.	i	i	-23.9%
SMILES	HT1080-NT tox	TDP1 cell CPT	HT1080 IDH1KD tx	KB-3-1 tox	KB-V1 cytotox	DT40 TDP1 no CPT
O=C(NCc1ccc(Cl)cc1)c1noc2c1CCCCC2	-5.2%	-16.2%	2.4%	i	20.6µM*	-36.6%
Cc1ccc(NC(=O)c2cc(=O)c3ccccc3o2)cc1S(=O)(=O)N1CCOCC1	-16.6%	18.4µM*	-6.1%	i	16.4µM*	11.6µM*
COc1cc(C(=O)Nc2cc(OC)c(OC)c(OC)c2)ccc1OCc1c(C)noc1C	-4.0%	?	5.4%	i	?	?
Nc1ccccc1C#Cc1ccc([N+](=O)[O-])cc1	-20.4%	-26.7%	-10.3%	i	i	?
CC1=C2CCCC[C@@]23C2C(=O)N(C)C(=O)[C@@H]2ON3OC1 (stereo partly drawn)	-2.5%	18.6%	3.7%	i	i	4.5%
CCn1cc(C(=O)N[C@H](C(=O)NCCCn2ccnc2)C(C)C)c(=O)c2cc3c(cc21)OCO3	17.0%	-1.7%	8.0%	i	i	22.8%
CC1Cc2cc(S(=O)(=O)CCC(=O)Nc3ccc(OC(F)(F)F)cc3)ccc2N1C(=O)C1CC1 (stereo not drawn)	.	7.31µM*	.	.	.	5.8µM*
Cc1onc(-c2ccccc2Cl)c1C(=O)NNC(=O)c1ccc(F)cc1	18.7%	2.7%	3.6%	i	i	-1.1%
O=[N+]([O-])c1ccc(O)c(CSc2nnnn2-c2ccccc2)c1	-2.5%	-20.5%	-0.3%	i	i	-5.2%
COc1cc(OC)cc(-c2cc3nc(C)c(CCC(=O)Nc4ccc(F)c(Cl)c4)c(C)n3n2)c1	.	18.4µM*	.	.	.	16.4µM*
COc1cc(Cl)c(NC(=O)CCc2nc3cccnc3n2-c2ccccc2)c(OC)c1	.	?	.	i	i	?
CC/C(=N\NC(=O)c1ccc(CN(C)S(=O)(=O)c2ccc(C)cc2)cc1)c1ccc(OC(F)F)cc1	-8.7%	?	-4.8%	?	14.6µM*	20.6µM*
Cc1nn(-c2ccccc2)c(C)c1NC(=O)COC(=O)c1ccccc1OC(F)F	0.5%	0.0%	14.6%	i	i	16.8%
CCOC(=O)C1CCCN(CC(=O)Nc2c(C(=O)OC)[nH]c3ccc(Br)cc23)C1 (stereo not drawn)	?	16.4µM*	?	i	i	20.6µM*
